# Measurements as given in the supplement of paper PMC8728848.
# Many of the other results were omitted from the sample, so the strongest signals are more common in it than they were.
# B1: FimA-N3 (Actinomyces oris) (protein)
# chain: MHHHHHHSSGVDLGTENLYFQSNAGLQGAQFQLYKAKNAYANTCSNEKEGAPIAINGQTTLTTDAQGAIDIKGLFISDSIDGADRDNQVNAMERCYVLVETKAPAGYVLPAGNGAATPVKVKAGEETTDN
# What was measured:
# Test in all cases: glycan array binding signal (z-score within array); higher = stronger binding
# Details in all cases: glycan notation: IUPAC condensed, linker removed
# [1] = target: Gal(b1-4)GlcNAc(b1-3)[Fuc(a1-3)GlcNAc(b1-6)]Gal(b1-4)Glc
# Procedure, shortened: (§1)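 The binding signal is a Z-score computed within each array and averaged over linkers. Arrays of the same protein sequence at different concentrations or buffers were also averaged together. Data originate from 3228 arrays in the Consortium for Functional Glycomics database, kept only where the protein sequence was available.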
# [2] = target: Gal(b1-4)GlcNAc(b1-6)Gal(b1-4)GlcNAc
# Procedure, shortened: as §1
# [3] = target: Gal3S(b1-4)Glc
# Procedure, shortened: as §1
# [4] = target: Gal3S(b1-4)[Fuc(a1-3)]GlcNAc6S
# Procedure, shortened: as §1
# [5] = target: Gal3S6S(b1-4)GlcNAc6S
# Procedure, shortened: as §1
# [6] = target: Gal6S(b1-3)GlcNAc6S
# Procedure, shortened: as §1
# [7] = target: GalNAc(b1-3)Gal
# Procedure, shortened: as §1
# [8] = target: GalNAc(b1-4)GlcNAc
# Procedure, shortened: as §1
# [9] = target: Glc(a1-6)Glc(a1-6)Glc
# Procedure, shortened: as §1
# [10] = target: GlcNAc(b1-2)[GlcNAc(b1-4)]Man(a1-3)[GlcNAc(b1-4)][GlcNAc(b1-2)[GlcNAc(b1-6)]Man(a1-6)]Man(b1-4)GlcNAc(b1-4)[Fuc(a1-6)]GlcNAc
# Procedure, shortened: as §1
# [11] = target: GlcNAc(b1-2)[GlcNAc(b1-6)]Man(a1-6)[GlcNAc(b1-2)Man(a1-3)]Man(b1-4)GlcNAc(b1-4)[Fuc(a1-6)]GlcNAc
# Procedure, shortened: as §1
# [12] = target: GlcNAc(b1-3)Fuc
# Procedure, shortened: as §1
# [13] = target: GlcNAc(b1-3)Gal(b1-4)GlcNAc(b1-3)Gal(b1-4)GlcNAc(b1-2)[GlcNAc(b1-3)Gal(b1-4)GlcNAc(b1-3)Gal(b1-4)GlcNAc(b1-6)]Man(a1-6)[GlcNAc(b1-3)Gal(b1-4)GlcNAc(b1-3)Gal(b1-4)GlcNAc(b1-2)Man(a1-3)]Man(b1-4)GlcNAc(b1-4)[Fuc(a1-6)]GlcNAc
# Procedure, shortened: as §1
# [14] = target: GlcNAc(b1-3)Gal(b1-4)GlcNAc(b1-3)Gal(b1-4)GlcNAc(b1-3)Gal(b1-4)GlcNAc(b1-3)Gal(b1-4)GlcNAc(b1-2)Man(a1-3)[GlcNAc(b1-3)Gal(b1-4)GlcNAc(b1-3)Gal(b1-4)GlcNAc(b1-3)Gal(b1-4)GlcNAc(b1-3)Gal(b1-4)GlcNAc(b1-2)Man(a1-6)]Man(b1-4)GlcNAc(b1-4)GlcNAc
# Procedure, shortened: as §1
# [15] = target: Man(a1-2)Man(a1-6)[Man(a1-3)]Man(a1-6)[Man(a1-2)Man(a1-2)Man(a1-3)]Man
# Procedure, shortened: as §1
# [16] = target: Man(a1-3)[Man(a1-6)]Man(a1-6)[Man(a1-3)]Man(b1-4)GlcNAc(b1-4)GlcNAc
# Procedure, shortened: as §1
# [17] = target: Man(a1-6)Man
# Procedure, shortened: as §1
# [18] = target: Neu5Ac(a2-3)Gal(b1-3)GlcNAc(b1-6)GalNAc
# Procedure, shortened: as §1
# [19] = target: Neu5Ac(a2-3)Gal(b1-3)[Fuc(a1-4)]GlcNAc
# Procedure, shortened: as §1
# [20] = target: Neu5Ac(a2-3)GalNAc(b1-4)GlcNAc
# Procedure, shortened: as §1
# [21] = target: Neu5Ac(a2-3)[GalNAc(b1-4)]Gal(b1-4)GlcNAc(b1-3)GalNAc
# Procedure, shortened: as §1
# [22] = target: Neu5Ac(a2-6)Gal(b1-4)GlcNAc(b1-2)Man
# Procedure, shortened: as §1
# [23] = target: Neu5Ac(a2-6)Gal(b1-4)GlcNAc(b1-2)Man(a1-3)Man(b1-4)GlcNAc(b1-4)GlcNAc
# Procedure, shortened: as §1
# [24] = target: Neu5Ac(a2-6)Gal(b1-4)GlcNAc(b1-2)Man(a1-6)[GlcNAc(b1-2)Man(a1-3)]Man(b1-4)GlcNAc(b1-4)GlcNAc
# Procedure, shortened: as §1
# [25] = target: Neu5Ac(a2-6)Gal(b1-4)GlcNAc(b1-2)Man(a1-6)[Man(a1-3)]Man(b1-4)GlcNAc(b1-4)GlcNAc
# Procedure, shortened: as §1
# [26] = target: Neu5Ac(a2-6)Gal(b1-4)GlcNAc(b1-3)GalNAc
# Procedure, shortened: as §1
# [27] = target: Neu5Ac(a2-6)GlcNAc(b1-4)GlcNAc(b1-4)GlcNAc
# Procedure, shortened: as §1
binder,measurement,setting,value
B1,glycan array binding signal (z-score),[1],-0.038
same,glycan array binding signal (z-score),[2],-0.237
same,glycan array binding signal (z-score),[3],0.681
same,glycan array binding signal (z-score),[4],4.34
same,glycan array binding signal (z-score),[5],-0.339
same,glycan array binding signal (z-score),[6],-0.446
same,glycan array binding signal (z-score),[7],2.63
same,glycan array binding signal (z-score),[8],-0.022
same,glycan array binding signal (z-score),[9],-0.527
same,glycan array binding signal (z-score),[10],-0.394
same,glycan array binding signal (z-score),[11],-0.252
same,glycan array binding signal (z-score),[12],3.03
same,glycan array binding signal (z-score),[13],0.202
same,glycan array binding signal (z-score),[14],-0.047
same,glycan array binding signal (z-score),[15],-0.315
same,glycan array binding signal (z-score),[16],-0.253
same,glycan array binding signal (z-score),[17],3.05
same,glycan array binding signal (z-score),[18],0.038
same,glycan array binding signal (z-score),[19],15.7
same,glycan array binding signal (z-score),[20],-0.492
same,glycan array binding signal (z-score),[21],-0.212
same,glycan array binding signal (z-score),[22],-0.531
same,glycan array binding signal (z-score),[23],-0.045
same,glycan array binding signal (z-score),[24],0.223
same,glycan array binding signal (z-score),[25],0.03
same,glycan array binding signal (z-score),[26],-0.16
same,glycan array binding signal (z-score),[27],2.65
